Results published in PubChem BioAssay AID686979 (National Center for Advancing Translational Sciences (NCATS), 2013).
Among all 420,000 compounds or so, about 50,000 (12%) were called active. Another 26% or so got no clear call; they are omitted. Calls follow the shape of the dose curve; as a rule, active = well fitted inhibition curve with a large enough effect; inconclusive = small, poorly fitted or top-dose-only effect; inactive = flat fitted curve, though single readings scatter. Many of the other results were omitted from the sample, so actives are more common in it than they were.

Test: qHTS for Inhibitors of human tyrosyl-DNA phosphodiesterase 1 (TDP1): qHTS in cells in presence of CPT; also: nearly all actives have a fitted effect of over 55% in size
Settings: chicken DT40 Tdp1-/-;hTDP1 cells + 20 nM CPT, ATP luminescence, 48 h; series mostly up to 46.2 µM; activity change, negative = growth inhibition: at the top concentration
Outline: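 Cell growth measured by CellTiter-Glo luminescence after a minimum 48 h, 37 C compound exposure with 20 nM CPT in Tdp1-knockout DT40 cells stably expressing hTDP1, seeded 400/well; qHTS titration format.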
% is scaled to controls: 0 for no effect and ±100 for the full control effect; potency is read from the fitted curve at half-maximal effect.

| Structure (SMILES) | activity change, negative = growth inhibition | Potency |
| --- | --- | --- |
| CCOC(=O)CNC(=O)N1Cc2cc(N3CCCCC3)ccc2-n2nncc2C1 | -4.45% (inactive) | – |
| COC(=O)C1=C(c2ccc(F)cc2OCc2ccccc2)C[C@@H]2CC[C@H]1N2C(=O)NCc1ccc(OC)c(OC)c1 | – | 18.4 µM (active) |
| CCOP(=S)(OCC)SCOC(=O)NCC(=O)OC | -6.7% (inactive) | – |
| O=C(N/N=C/c1c(O)n(C2CC2)c(=S)[nH]c1=O)c1ccccc1Cl | 13.4% (inactive) | – |
| O=C1C2(Cl)C3(Cl)C4(Cl)C(Cl)(Cl)C5(Cl)C3(Cl)C1(Cl)C5(Cl)C24Cl (stereo not drawn) | – | 18.4 µM (active) |
| CC1=CC(=Cc2sc3ccccc3[n+]2C)C=C(C)O1 | – | 0.164 µM (active) |
| Cc1cccc(Cn2cccc(C(=O)Nc3ccc4c(c3)OCCO4)c2=O)c1 | – | 9.2 µM (active) |
| CCOP(=S)(OCC)C(O)CCCCCn1c(=O)c(F)cn(C2CCCO2)c1=O (stereo not drawn) | -1.03% (inactive) | – |
| CCc1ccccc1NC(=O)c1sc2nc3c(cc2c1N)CN(Cc1ccccc1)CC3 | – | 7.31 µM (active) |
| COc1cccc(C(=O)N2C[C@H]3C[C@@H](C2)c2cccc(=O)n2C3)c1 | 3.04% (inactive) | – |
| Cc1nc2ccccn2c1P(=S)(N1CCCCC1)N1CCCCC1 | – | 20.6 µM (active) |
| C[C@@H]1CC[C@@]2(OC1)O[C@H]1C[C@H]3[C@@H]4CC=C5C[C@@H](O)[C@H](O)C[C@]5(C)C4CC[C@]3(C)[C@H]1[C@@H]2C (stereo partly drawn) | – | 20.6 µM (active) |
| c1cncc(CNC2=NCCC2)c1 | 3.64% (inactive) | – |
| Cc1cc(N2C(=O)C3CCCN3C2c2ccc(Cl)c(Cl)c2)no1 (stereo not drawn) | 6.24% (inactive) | – |
| O=c1[nH]c(=O)n(CCc2ccc(F)cc2)c(O)c1/C=N/N1CCCCC1 | – | inactive |
| CCOC(=O)CC1=C(C(=O)OCC)C2(C(=O)N1)C(C(=O)OC)=C(N)Oc1ccccc12 (stereo not drawn) | -3.36% (inactive) | – |
| COC(=O)CN1C(=O)C2(C(C(=O)OC)=C(N)Oc3ccccc32)C2=C1CC(C)(C)CC2=O (stereo not drawn) | -17.2% (inactive) | – |
| COC(=O)C1=C(c2ccccc2)C[C@@H]2CC[C@H]1N2C(=O)N1CCCCC1 | – | 5.8 µM (active) |
| C/C(=C\C=C/[C@@H](C)C(=O)O)[C@H]1CN[C@H](C(=O)O)[C@@H]1CC(=O)O | -0.395% (inactive) | – |
| Cc1ccc2c(c1)C1CN(C)CCC1N2C(=O)Cn1nnc(-c2ccccc2F)n1 (stereo not drawn) | 7.4% (inactive) | – |

| Structure (SMILES) | activity change, negative = growth inhibition | Potency |
| --- | --- | --- |
| Cn1cc(C(=O)OCC(=O)N2CCCC2)c2ccccc21 | 1.39% (inactive) | – |
| CC1([N+](=O)[O-])COP(=O)(Nc2ccc(F)cc2)OC1 (stereo not drawn) | 0.366% (inactive) | – |
| CO[C@@H]1C[C@@H](C[C@H]2CC[C@H](C)[C@@H]([C@@H](C)C(=O)O)O2)O[C@]2(O[C@](C)([C@H]3CC[C@@](C)(C4OC([C@H]5O[C@@](O)(CO)[C@H](C)C[C@@H]5C)C[C@@H]4C)O3)C[C@H]2C)[C@@H]1C (stereo partly drawn) | – | 0.588 µM (active) |
| O=[N+]([O-])c1cnc2ccc3ccccc3c2c1 | 6.91% (inactive) | – |
| N[C@H](Cc1o[nH]c(=O)c1Cl)C(=O)O | 14% (inactive) | – |
| COc1ccc(Cn2c(O)c(/C=C3/C=CC=N3)c(=O)[nH]c2=O)cc1 | – | 20.6 µM (active) |
| c1ccc2sc(SNC3CCCCC3)nc2c1 | -13.8% (inactive) | – |
| COc1ccccc1OC(=O)c1ccc(C)c(S(=O)(=O)N2CCOCC2)c1 | -2.39% (inactive) | – |
| CCN(CC)C(=O)Oc1ccc(NC(=O)N2CCOCC2)cc1 | -13% (inactive) | – |
| CN(C)C(=O)NC(O)C(Cl)(Cl)Cl (stereo not drawn) | -0.512% (inactive) | – |
| CCCC[N+]1(C)C2CC(OC(=O)C(CO)c3ccccc3)CC1C1OC12 (stereo not drawn) | 12.1% (inactive) | – |
| CN(C)CC1CCCCC1=O (stereo not drawn) | – | 5.8 µM (active) |
| Cc1cc(=O)oc2c(C)c(OCC(=O)N3CCN(Cc4ccc5c(c4)OCO5)CC3)ccc12 | -22.7% (inactive) | – |
| COC1C(O)C(C)OC(OC2CCC3(C=O)C(CCC4C3CCC3(C)C(C5=CC(=O)OC5)CCC43O)C2)C1O (stereo not drawn) | – | 0.206 µM (active) |
| CC(C)CN1CCN(Cc2ccccc2C(F)(F)F)CC1CCO (stereo not drawn) | -12.4% (inactive) | – |
| CCN(CC)c1ccc([N+](=O)[O-])c2cccnc12 | 15.9% (inactive) | – |
| CCOC(=O)C1CN(C)CCC1=O (stereo not drawn) | -17.2% (inactive) | – |
| COC(=O)[C@@]12C[C@@H](CC(=O)NCc3cccc(C(F)(F)F)c3)C(=O)N(Cc3ccco3)C1=CCC(C)(C)C2 | – | 20.6 µM (active) |
| O=C1NC(=O)N(CCc2ccc(F)cc2)C(=O)/C1=C/C=C/c1ccccc1 | – | 3.26 µM (active) |
| CC1C(=O)OC2CCN3CC=C(COC(=O)C(C)(O)C1(C)O)C23 (stereo not drawn) | – | 5.8 µM (active) |

| Structure (SMILES) | activity change, negative = growth inhibition | Potency |
| --- | --- | --- |
| CN1C2C=C(N(C(=O)c3ccc(Cl)cc3)c3ccccc3)CC1CC2 (stereo not drawn) | -11.7% (inactive) | – |
| c1csc(CN2CCCC3(CCNCC3)C2)n1 | 0.355% (inactive) | – |
| O=C(c1ccccc1[N+](=O)[O-])N1CCC2(CC1)OCCO2 | -10.9% (inactive) | – |
| Cc1ccc(C)c(NC2=NCCCS2)c1 | -1.13% (inactive) | – |
| Clc1cccc(Cl)c1Cl | -1.37% (inactive) | – |
| COc1ccccc1N=Nc1c(O)[nH]c(=S)[nH]c1=O | -16.3% (inactive) | – |
| CCOP(=O)(OCC)C(Cc1ccccc1)N=C(c1ccccc1)c1ccccc1 (stereo not drawn) | – | 16.4 µM (active) |
| CC(C)=C[C@@H]1[C@@H](C(=O)OCc2coc(Cc3ccccc3)c2)C1(C)C | 0.519% (inactive) | – |
| CN(C)c1nc(N(C)C)nc(N(C#N)CCCl)n1 | -12.5% (inactive) | – |
| COC(=O)C[C@H]1CC[C@H]2NC[C@@H](O)COC[C@@H]2O1 | 0.913% (inactive) | – |
| CN1CCc2cc3c(cc2[C@H]1[C@@H]1OC(=O)c2c1ccc1c2OCO1)OCO3 | 1.03% (inactive) | – |
| C[C@]12CCC3C(CC[C@H]4C[C@@H](O)CC[C@]34C)C1CC[C@@H]2O (stereo partly drawn) | -6.05% (inactive) | – |
| CCOCCCNC(=O)c1c(NC(=O)c2nc(SC)ncc2Cl)sc2c1CCCC2 | – | 6.51 µM (active) |
| CCN(N=Nc1nonc1OC)c1nonc1OC | 7.39% (inactive) | – |
| O=C(OCCN1CCOCC1)C1(c2ccccc2)CCCC1 | 7.49% (inactive) | – |
| CN1CCC(N(C)Cc2cccnc2)CC1 | – | inactive |
| O=C(O)C1CSC(c2cccnc2)N1 (stereo not drawn) | 1.64% (inactive) | – |
| COc1cc(C[C@H](C)N)c(OC)cc1Br | -28.4% [at 92.5 µM] (inactive) | – |
